Some test systems named below: HCT-15 colon; HT29 colon; SNB-19 CNS; U251 CNS; PC-3 prostate; SK-MEL-5 melanoma; UACC-62 melanoma; LOX IMVI melanoma; SK-MEL-28 melanoma; SK-MEL-2 melanoma; EKVX NSCLC; SN12C renal; UO-31 renal; TK-10 renal; ACHN renal; CAKI-1 renal; A498 renal; CCRF-CEM leukemia; MOLT-4 leukemia.
What all share (experiment): NCI-60 one-dose screen, 48 h (100 = growth as untreated, 0 = no growth, -100 = all killed)
Settings in all cases: 10 µM unless noted

This is part of a sample that, as a whole, favours compounds with a hit. Of some 83,000 tested, about 20% had one in any assay.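 Assay: single dose, 48 h. Readout: percent growth (0 = no net growth; negative = cell death). Active: <10.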 Values without a mark were called inactive. The source made the active and inactive calls.

Turning to `CC12CCCC(CC(=O)c3[nH]c4ccccc4c31)C2` (configuration not stated), the growth with HCT-15 colon was 26.6%; in the experiment with HT29 colon, 13.2%; in the experiment on SNB-19 CNS it was 27.9%; with U251 CNS, 24.9%; in the experiment with PC-3 prostate, 22.5%; with SK-MEL-5 melanoma it was 6.25% (active). Further, the growth with UACC-62 melanoma was 37.4%; with LOX IMVI melanoma, 36.2%; in the experiment with SK-MEL-28 melanoma it was 53%; in the experiment with SK-MEL-2 melanoma, 30%; with EKVX NSCLC, 42.1%; with SN12C renal it was 51.8%. Also, the growth was 51.4% with UO-31 renal; 75.4% in the experiment with TK-10 renal; 52.6% with ACHN renal; 41.7% with CAKI-1 renal; -6.37% (active) with A498 renal; 16.6% with CCRF-CEM leukemia. Besides, the growth in the experiment with MOLT-4 leukemia was 29.5%.

In the case of `CC(C)(C)Nc1c(-c2cccs2)nc2ncccn12`, the growth is 102% in the experiment on HCT-15 colon; 103% in the experiment with HT29 colon; 95.9% with SNB-19 CNS; 104% in the experiment on U251 CNS; 95% in the experiment on PC-3 prostate; 93.8% with SK-MEL-5 melanoma. In addition, the growth is 95.8% with UACC-62 melanoma; 98.5% in the experiment on LOX IMVI melanoma; 113% with SK-MEL-28 melanoma; 100% with SK-MEL-2 melanoma; 104% in the experiment on EKVX NSCLC; 94.9% in the experiment with SN12C renal. Moreover, the growth was 86.9% in the experiment with UO-31 renal; 101% in the experiment with TK-10 renal; 107% with ACHN renal; 89.9% with CAKI-1 renal; 80.1% in the experiment on A498 renal; 89.9% with CCRF-CEM leukemia. In addition, the growth in the experiment with MOLT-4 leukemia was 86.2%.

With `c1coc(CNc2ccnc(Nc3ccc(OCCN4CCCCC4)cc3)n2)c1`, the growth in the experiment on HCT-15 colon is 89.6%; in the experiment on HT29 colon, 57.6%; in the experiment on SNB-19 CNS, 97.3%; in the experiment on U251 CNS, 85.8%; in the experiment with PC-3 prostate, 82.9%; in the experiment with SK-MEL-5 melanoma it was 80.3%. Moreover, the growth was 93.6% in the experiment on UACC-62 melanoma; 82.6% in the experiment with LOX IMVI melanoma; 107% in the experiment on SK-MEL-28 melanoma; 104% in the experiment with SK-MEL-2 melanoma; 95.1% in the experiment with EKVX NSCLC; 78% in the experiment with SN12C renal. Also, the growth in the experiment with UO-31 renal is 71.2%; in the experiment on TK-10 renal, 107%; with ACHN renal it was 100%; in the experiment with CAKI-1 renal it was 92.3%; with A498 renal it was 59.8%; in the experiment on CCRF-CEM leukemia it was 81.4%. The growth in the experiment on MOLT-4 leukemia was 81.1%.

For the compound `O=C(NCCCNc1nccc(-n2ccc3cccnc32)n1)c1c(F)cccc1F`, the growth is 99.9% in the experiment with HCT-15 colon; 104% in the experiment with HT29 colon; 95.7% in the experiment on SNB-19 CNS; 102% with U251 CNS; 96.8% in the experiment on PC-3 prostate; 99.2% with SK-MEL-5 melanoma. The growth in the experiment with UACC-62 melanoma was 97.6%; in the experiment with LOX IMVI melanoma, 102%; with SK-MEL-28 melanoma it was 111%; with SK-MEL-2 melanoma, 114%; with EKVX NSCLC, 93.4%; with SN12C renal, 99.4%. For the same compound, the growth in the experiment on UO-31 renal is 92%; with TK-10 renal it was 116%; in the experiment on ACHN renal it was 94.6%; with CAKI-1 renal it was 86.3%; in the experiment on A498 renal, 103%; with CCRF-CEM leukemia it was 101%. Moreover, the growth in the experiment on MOLT-4 leukemia is 99.2%.

With `CC(C)C(C(=O)NCCN1CCOCC1)N1C(=O)/C(=C/c2ccc(Br)cc2)SC1=S` (configuration not stated), the growth in the experiment with HCT-15 colon was 99.9%; in the experiment on HT29 colon, 109%; with SNB-19 CNS, 92.5%; with U251 CNS it was 98%; in the experiment on PC-3 prostate it was 90.1%; in the experiment on SK-MEL-5 melanoma, 98.2%. The growth is 87.8% in the experiment with UACC-62 melanoma; 99% in the experiment on LOX IMVI melanoma; 96.9% with SK-MEL-28 melanoma; 93.9% with SK-MEL-2 melanoma; 104% in the experiment on EKVX NSCLC; 93.8% in the experiment with SN12C renal. Besides, the growth was 84.9% in the experiment with UO-31 renal; 121% in the experiment on TK-10 renal; 101% with ACHN renal; 97.9% in the experiment with CAKI-1 renal; 96.8% in the experiment on A498 renal; 97.8% with CCRF-CEM leukemia. Besides, in the experiment on MOLT-4 leukemia, the growth is 102%.

For the compound `CC(C)(C)NCCC(O)c1cc2c(Cl)cc(Cl)cc2c2cc(C(F)(F)F)ccc12` (configuration not stated), the growth is -70.5% (active) in the experiment with HCT-15 colon; -80.3% (active) in the experiment on HT29 colon; -70.9% (active) in the experiment on SNB-19 CNS; -94.2% (active) in the experiment on U251 CNS; -92.3% (active) with PC-3 prostate; -63.2% (active) in the experiment on SK-MEL-5 melanoma. Further, the growth with UACC-62 melanoma is -77.3% (active); in the experiment on LOX IMVI melanoma, -70.7% (active); in the experiment with SK-MEL-28 melanoma, -91.6% (active); in the experiment on SK-MEL-2 melanoma, -69.5% (active); with EKVX NSCLC it was -63.9% (active); with SN12C renal it was -80.1% (active). For the same compound, the growth in the experiment with UO-31 renal is -88.8% (active); in the experiment with TK-10 renal, -85.7% (active); in the experiment on ACHN renal, -75.9% (active); with CAKI-1 renal, -68.2% (active); in the experiment with A498 renal it was 16.5%; in the experiment with CCRF-CEM leukemia it was -50.7% (active). Also, in the experiment on MOLT-4 leukemia, the growth is -61.9% (active).

Regarding `CC(C)(C)n1cc(-c2ccnc(NCCNS(=O)(=O)c3ccc(C(F)(F)F)cc3)c2)c(-c2cccc(O)c2)n1`, the growth in the experiment on HCT-15 colon is 11.7%; in the experiment with HT29 colon, 12.4%; with SNB-19 CNS, 70.5%; in the experiment with U251 CNS, 36.8%; with PC-3 prostate, 25.4%; with SK-MEL-5 melanoma it was 20.9%. For the same compound, the growth with UACC-62 melanoma was 64.1%; with LOX IMVI melanoma, 25.8%; with SK-MEL-28 melanoma, 51.3%; with SK-MEL-2 melanoma, 66.5%; with EKVX NSCLC, 52.2%; with SN12C renal, 52.8%. Further, the growth in the experiment on UO-31 renal was 48.1%; in the experiment on TK-10 renal it was 98.7%; with ACHN renal, 57.1%; in the experiment with CAKI-1 renal, 65.9%; in the experiment on A498 renal it was 55.1%; in the experiment with CCRF-CEM leukemia, 46.1%. In the experiment with MOLT-4 leukemia, the growth is 28.9%.

With `O=S(=O)(NCCCNc1nccc(-n2ccc3cccnc32)n1)c1cccc(C(F)(F)F)c1`, the growth was 103% in the experiment with HCT-15 colon; 111% in the experiment with HT29 colon; 102% in the experiment with SNB-19 CNS; 97.8% in the experiment with U251 CNS; 103% with PC-3 prostate; 106% in the experiment on SK-MEL-5 melanoma. Also, the growth in the experiment on UACC-62 melanoma was 98.8%; in the experiment with LOX IMVI melanoma it was 99.9%; in the experiment with SK-MEL-28 melanoma, 106%; with SK-MEL-2 melanoma it was 107%; in the experiment with EKVX NSCLC, 101%; in the experiment with SN12C renal, 108%. Further, the growth was 104% with UO-31 renal; 102% with TK-10 renal; 105% in the experiment on ACHN renal; 94.6% with CAKI-1 renal; 112% in the experiment on A498 renal; 102% in the experiment on CCRF-CEM leukemia. In addition, the growth in the experiment with MOLT-4 leukemia is 97.3%.

Values taken from PubChem BioAssay (NCI).
